High-throughput results from PubChem BioAssay.
TRHR ag: activates the human TRH receptor; hit rate 0.18% among 360,000; activation, % at 2 µM; TRHR cells, calcium flux fluo-8, FDSS agonist mode; P34981; further: 0% is about no effect
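Fluo-8-loaded TRHR cells; 10 s baseline, compound added, kinetic Ca2+ fluorescence read 1/s, agonist mode.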
D1 PAM: enhances dopamine response at the human D1 receptor; potentiation, % at 10 µM; hit rate 0.036% among 360,000; HEK293 TREx D1 cells, calcium flux, dopamine EC20 potentiation; in the data active means potentiation above about 30%; further: 0% is about no effect
Target sequence (P21728 whole entry, looked up): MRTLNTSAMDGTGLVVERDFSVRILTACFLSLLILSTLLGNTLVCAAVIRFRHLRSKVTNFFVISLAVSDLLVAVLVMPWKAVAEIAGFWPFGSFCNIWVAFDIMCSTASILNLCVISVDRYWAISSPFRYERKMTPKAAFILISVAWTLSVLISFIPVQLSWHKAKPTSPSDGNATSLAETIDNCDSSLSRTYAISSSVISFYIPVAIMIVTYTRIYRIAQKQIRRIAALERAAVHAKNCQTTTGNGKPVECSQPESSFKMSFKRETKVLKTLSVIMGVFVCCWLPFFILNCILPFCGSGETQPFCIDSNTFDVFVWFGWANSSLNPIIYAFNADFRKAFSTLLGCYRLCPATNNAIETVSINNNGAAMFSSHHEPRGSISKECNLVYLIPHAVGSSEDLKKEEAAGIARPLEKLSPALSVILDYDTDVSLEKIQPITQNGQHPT
D1 antagonist: antagonists of human D1 dopamine receptor; P21728; HEK293 TREx D1 cells, calcium flux, dopamine EC80; hits give low values; activity change, negative = inhibition, % at 10 µM; hit rate 3.2% among 360,000; in the data active means activity change below about -30%; further: on the % scale 0 is the no-effect control and ±100 the full control effect
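Inducible Hek293 Trex D1 cells (tetracycline, overnight, 30 C). Calcium dye 30–90 min RT. Antagonist mode: EC80 dopamine added after 180 s compound read.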
D1 agonist: activates the human D1 dopamine receptor. HEK293 T-REx D1 cells, calcium flux, agonist mode. activation, % at 2 µM. hit rate 1% among 360,000; further: 0% is about no effect
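Agonism was scored from calcium flux recorded over 180 s (1 read/s) after pintool compound addition, following a 10-cycle baseline. Cells were inducible force-coupled HEK293 TREx D1, plated overnight at 30 C and loaded with no-wash calcium dye.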
TRHR enhancer: allosterically enhances the human TRH receptor | P34981 | TRHR cells, fluo-8 calcium fluorescence, EC20 TRH enhancement | enhancement, % at 2 µM | hit rate 0.66% among 360,000 | AID 493056; in the data active means enhancement above about 30%; further: 0% is about no effect
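TRHR-expressing cells loaded with fluo-8 calcium dye were read kinetically (ex 480/em 530) during compound addition, then stimulated with an EC20 of TRH (10 nM final). Enhancement of the Gq-mediated intracellular calcium response was scored.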
An asterisk follows results filed as active; . = no result given. Compounds with a hit are over-represented: about 4.7% of the library has one in this group of screens. Unless noted, no stated cut-off is given here; in the data, active means activation above about 30%; inactive means the rest.

SMILES | TRHR ag | D1 PAM | D1 antagonist | D1 agonist | TRHR enhancer
COc1ccc(Nc2nc3c(S(=O)(=O)c4ccc(Br)cc4)nnn3c3ccsc23)c(OC)c1 | 1 | -4 | -7 | 1 | 3
CCOC(=O)C1CCCN(C(=O)c2ccc3c(c2)NC(=O)C(N2CCOCC2)S3)C1 (configuration not stated) | -1 | -1 | -31* | 0 | -6
Cc1ccc(CCNC(=O)C(CC(C)C)NS(=O)(=O)c2ccc3c(c2)oc(=O)n3C)cc1 (configuration not stated) | 0 | -1 | 8 | 5 | 2
Cc1cc(=O)oc2c3c(cc(OCC(=O)NCc4ccccc4)c12)OC(C)(C)CC3 | 2 | -6 | -32* | 2 | -12
CCN(CC)S(=O)(=O)c1ccc2[nH]cc(C(=O)NCCC3=CCCCC3)c(=O)c2c1 | -1 | -10 | -34* | 4 | 4
O=C(C[n+]1cccc(CNC(=O)c2ccc(OC(F)F)cc2)c1)Nc1ccc(SC(F)F)cc1 | 1 | -9 | -10 | 0 | 0
Cc1ccc(-n2cnc3cc(C(=O)NC4CCCCCC4)ccc32)c(C)c1 | 0 | -2 | -19 | 2 | -3
COc1cccc(C(C2C(=O)CC(C)(C)CC2=O)C2C(=O)CC(C)(C)CC2=O)c1 | -1 | 4 | -1 | 2 | -3
CC(=NCc1ccco1)c1c(C)[nH]n(-c2nc3ccccc3s2)c1=O | 0 | -7 | -66* | -1 | -18
O=C(Nc1ccncc1)C1CCN(S(=O)(=O)c2cccs2)CC1 | 0 | -5 | 3 | 5 | 1
O=C(Nc1cc(Cl)ccn1)C1CCN(S(=O)(=O)c2cccs2)CC1 | 0 | -15 | -31* | 5 | 0
CC(C)(C)OC(=O)N1CCC[C@H]1C(=O)N/N=C/c1cccc2nccnc12 | 1 | 0 | -12 | 0 | 6
CC(C)NC(=O)CCn1c(SCc2c(F)cccc2Cl)nc2c(sc3ccccc32)c1=O | 0 | 0 | 12 | 2 | 3
O=C(NCc1ccccc1)c1nn(-c2ccccc2)nc1CO | 0 | -2 | -5 | 2 | 0
COC(=O)c1c(-c2cccs2)csc1NC(=O)c1ccc(C(C)(C)C)cc1 | 1 | -2 | 6 | 1 | -1
CCN(CC)c1ccc2cc(-c3nnc(-c4ccccc4)o3)c(=O)oc2c1 | 224* | 6 | -5 | 244* | 16
COc1cc(Cn2c(-c3ccc(O)c(OC)c3)nc3ccccc32)ccc1O | 0 | -3 | -15 | 1 | 0
CCOc1ccccc1NS(=O)(=O)c1ccc2oc(=O)c3ncn(C)c3c2c1 | -1 | 4 | -6 | 0 | -6
COc1ccc(CC(=O)Nc2ccc(S(=O)(=O)N3CCC(C)CC3)cc2)c(OC)c1 | 0 | 1 | 14 | -1 | -2
Clc1ccc(CN2C3=NCCN3c3ccccc32)cc1Cl | 8 | -4 | -5 | 35* | -11
CCCCn1c(N)c(N(Cc2ccccc2OC)C(=O)COc2ccc(C)cc2)c(=O)[nH]c1=O | -1 | -5 | -19 | -2 | 13
O=C(CN1CCN(Cc2ccc3c(c2)OCO3)CC1)N1CCc2[nH]c3ccc(F)cc3c2C1 | 0 | -1 | -27 | 34* | -1
COc1cccc(C2c3[nH]c4ccccc4c3CCN2Cc2cnc(C)s2)c1OC (configuration not stated) | 0 | 6 | -43* | 1 | 28
COc1cccc(CNC(=O)c2ccc(CS(=O)(=O)Cc3ccccc3C)o2)c1 | 0 | -3 | 15 | 9 | -3
O=S(=O)(c1ccc2c(c1)OCCO2)N1CCN(S(=O)(=O)c2cccc3cccnc23)CC1 | 2 | -3 | -7 | 2 | 1
SMILES | TRHR ag | D1 PAM | D1 antagonist | D1 agonist | TRHR enhancer
Cc1ccc(N=C2NC(=O)S/C2=C\c2ccco2)cc1 | -1 | -8 | -36* | 9 | 0
O=C(Cc1cnn(-c2ccccc2)c1)c1ccc(O)c(O)c1O | 0 | -2 | -4 | 3 | -1
CCn1c(=O)cc(SCC(=O)NCc2cccnc2)c2ccccc21 | -1 | -7 | -40* | 3 | -6
Cc1cc(NC(=O)c2ccc(-c3ccccc3F)o2)no1 | 0 | -4 | 10 | 6 | 37*
O=C(Nc1ncc(S(=O)(=O)c2ccc([N+](=O)[O-])cc2)s1)c1cccc2ccccc12 | 5 | 9 | -4 | 56* | -3
Cc1cccc(NC2=NCC(=O)N2CCc2ccccc2)c1 | 1 | -7 | -36* | 3 | -9
